Test results taken from PubChem BioAssay AID1159580 (chemical genetic matrix, 2015).
The whole screen tested about 5,500 compounds, of which about 2,000 (36%) were called active. Not shown: some 18% with an inconclusive outcome. No stated cut-off is given here; in the data, active means normalized growth mostly below about 0.91 (no sharp cut-off); inconclusive means no clear call, values can overlap the other calls; inactive means mostly above about 0.92. This is one part of the list.

Assay: chemical genetic growth profiling, strain panel (AID 1159580);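 further: tested at 20 µM; growth read once vehicle control cultures reached saturation at 30 °C; 1 = growth at the plate median or of vehicle wells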
Settings: S. cerevisiae deletion strains, growth OD
[1] = locus YDL101C, strain DUN1, stronger effect = lower value
[2] = locus YHR030C, strain SLT2, stronger effect = lower value

Measured: normalized growth

CCN(CCS(=O)(=O)c1ccc(C)cc1)S(=O)(=O)c1ccccc1
inactive: locus YAL013W, strain DEP1, stronger effect = lower value 1.02 | locus YBR229C, strain ROT2, stronger effect = lower value 1.01 | locus YCL061C, strain MRC1, stronger effect = lower value 0.988 | [1] 0.991 | locus YDL134C, strain PPH21, stronger effect = lower value 0.987 | locus YDR150W, strain NUM1, stronger effect = lower value 1.01 | locus YEL061C, strain CIN8, stronger effect = lower value 0.987 | locus YGR078C, strain PAC10, stronger effect = lower value 0.998 | locus YGR229C, strain SMI1, stronger effect = lower value 0.999 | [2] 0.993 | locus YHR087W, strain rtc3, stronger effect = lower value 0.994 | locus YJR043C, strain POL32, stronger effect = lower value 1 | locus YJR075W, strain HOC1, stronger effect = lower value 0.995 | locus YKL190W, strain CNB1, stronger effect = lower value 0.998 | locus YLR039C, strain RIC1, stronger effect = lower value 1.05 | locus YLR058C, strain SHM2 (second series), stronger effect = lower value 0.998 | locus YLR085C, strain ARP6, stronger effect = lower value 1.06 | locus YLR262C, strain YPT6, stronger effect = lower value 1.05 | locus YML094W, strain GIM5, stronger effect = lower value 1.03 | locus YMR219W, strain ESC1, stronger effect = lower value 1.01 | locus YMR263W, strain SAP30, stronger effect = lower value 0.988 | locus YMR307W, strain GAS1, stronger effect = lower value 0.969 | locus YNL153C, strain GIM3, stronger effect = lower value 0.984 | locus YNL298W, strain CLA4 (second series), stronger effect = lower value 1.01 | locus YNL322C, strain KRE1, stronger effect = lower value 1.01 | locus YNR030W, strain Alg12, stronger effect = lower value 0.99 | locus YPL055C, strain LGE1, stronger effect = lower value 1.06 | locus YPL241C, strain CIN2, stronger effect = lower value 1 | locus YPR135W, strain CTF4, stronger effect = lower value 0.943

O=c1[nH][nH]c(=O)n1CCCc1cc2cccc3ccc4cccc1c4c32
inactive: locus YAR019C, strain CDC15, stronger effect = lower value 1 | locus YBL105C, strain PKC1, stronger effect = lower value 0.987 | locus YBR135W, strain CKS1, stronger effect = lower value 0.998 | locus YBR136W, strain MEC1, stronger effect = lower value 0.988 | locus YBR160W, strain CDC28, stronger effect = lower value 0.994 | locus YDL017W, strain CDC7, stronger effect = lower value 0.994 | locus YDL028C, strain MPS1, stronger effect = lower value 0.992 | [1] 0.984 | locus YDL108W, strain KIN28, stronger effect = lower value 0.988 | locus YDL132W, strain cdc53, stronger effect = lower value 0.99 | locus YDL214C, strain PRR2, stronger effect = lower value 0.968 | locus YDR052C, strain DBF4, stronger effect = lower value 0.991 | locus YDR054C, strain cdc34, stronger effect = lower value 0.994 | locus YDR226W, strain ADK1, stronger effect = lower value 0.995 | locus YDR477W, strain SNF1, stronger effect = lower value 0.979 | locus YER123W, strain YCK3, stronger effect = lower value 0.949 | locus YER133W, strain GLC7, stronger effect = lower value 0.97 | locus YFL009W, strain cdc4, stronger effect = lower value 0.994 | locus YFL029C, strain CAK1, stronger effect = lower value 0.999 | locus YFR003C, strain YPI1, stronger effect = lower value 0.981 | locus YFR019W, strain FAB1, stronger effect = lower value 0.935 | locus YFR028C, strain CDC14, stronger effect = lower value 0.987 | locus YGR040W, strain KSS1, stronger effect = lower value 0.95 | locus YGR052W, strain FMP48, stronger effect = lower value 0.936 | locus YGR092W, strain DBF2, stronger effect = lower value 0.9 | [2] 1.02 | locus YHR079C, strain IRE1, stronger effect = lower value 1 | locus YHR082C, strain KSP1, stronger effect = lower value 0.986 | locus YHR205W, strain SCH9, stronger effect = lower value 0.915 | locus YIL147C, strain SLN1, stronger effect = lower value 0.983 | locus YJL095W, strain BCK1, stronger effect = lower value 0.873 | locus YJL128C, strain PBS2, stronger effect = lower value 0.952 | locus YJL157C, strain FAR1, stronger effect = lower value 0.99 | locus YJR016C, strain ILV3, stronger effect = lower value 0.997 | locus YJR066W, strain TOR1 (second series), stronger effect = lower value 0.927 | locus YJR066W, strain TOR1, stronger effect = lower value 0.964 | locus YKL048C, strain ELM1, stronger effect = lower value 0.956 | locus YKL067W, strain YNK1, stronger effect = lower value 0.971 | locus YKL101W, strain HSL1, stronger effect = lower value 0.937 | locus YKL193C, strain SDS22, stronger effect = lower value 0.992 | locus YKL203C, strain TOR2, stronger effect = lower value 0.985 | locus YLR113W, strain HOG1, stronger effect = lower value 0.922 | locus YLR133W, strain CKI1, stronger effect = lower value 0.952 | locus YLR403W, strain SFP1, stronger effect = lower value 0.908 | locus YML070W, strain DAK1, stronger effect = lower value 0.942 | locus YMR001C, strain CDC5, stronger effect = lower value 0.992 | locus YMR205C, strain PFK2 (second series), stronger effect = lower value 0.973 | locus YMR277W, strain FCP1, stronger effect = lower value 0.989 | locus YNL006W, strain LST8, stronger effect = lower value 0.993 | locus YNL020C, strain ARK1, stronger effect = lower value 0.968 | locus YNL161W, strain CBK1, stronger effect = lower value 0.993 | locus YNL183C, strain NPR1, stronger effect = lower value 0.911 | locus YNL207W, strain RIO2, stronger effect = lower value 0.995 | locus YNL222W, strain SSU72, stronger effect = lower value 0.996 | locus YNL307C, strain MCK1 (second series), stronger effect = lower value 0.909 | locus YOL078W, strain AVO1, stronger effect = lower value 0.993 | locus YOL136C, strain PFK27, stronger effect = lower value 0.94 | locus YOR061W, strain CKA2, stronger effect = lower value 0.975 | locus YOR119C, strain RIO1, stronger effect = lower value 0.993 | locus YOR231W, strain MKK1, stronger effect = lower value 0.972 | locus YOR329C, strain SCD5, stronger effect = lower value 0.991 | locus YPL031C, strain PHO85, stronger effect = lower value 0.961 | locus YPL153C, strain RAD53, stronger effect = lower value 0.963 | locus YPL204W, strain HRR25, stronger effect = lower value 0.941 | locus YPL209C, strain IPL1, stronger effect = lower value 0.988 | locus YPL256C, strain CLN2, stronger effect = lower value 1.08 | locus YPR025C, strain CCL1, stronger effect = lower value 0.998 | locus YPR106W, strain ISR1, stronger effect = lower value 0.985 | locus YPR111W, strain DBF20, stronger effect = lower value 0.973 | strain NNK1, stronger effect = lower value 0.991 | strain TSCII, stronger effect = lower value 0.994
